Assay outcomes from PubChem.
Pf growth 96h: Primary qHTS for delayed death inhibitors of the malarial parasite plastid, 96 hour incubation | P. falciparum luciferase reporter growth, 96 h | Potency, µM (doses to about 28.7 µM), without a hit: at the top dose activity change, negative = inhibition, hits mostly inhibitors | actives 6.9% (n = 320,000) | AID 504834, 2011
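Two parasite generations (96 h, 37 C, 5% CO2) of compound exposure in infected erythrocytes (0.05% parasitemia, 2% hematocrit). Luciferase-reporter P. falciparum; decreased luminescence indicates inhibited growth, aimed at apicoplast-acting delayed death.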
AmpC inh detg: qHTS Inhibitors of AmpC Beta-Lactamase (assay with detergent) | P00811 | AmpC hydrolysis of nitrocefin, absorbance 480 nm, 0.01% Triton | Potency, µM (doses to about 114 µM), for inactives: top-dose activity change, negative = inhibition, usual class: inhibitors | actives 0.041% (n = 370,000);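 also: 0% = no-compound wells and -100% = no-enzyme wells; nearly all actives have a fitted effect of over 25% in size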
Target sequence (P00811 whole entry, looked up): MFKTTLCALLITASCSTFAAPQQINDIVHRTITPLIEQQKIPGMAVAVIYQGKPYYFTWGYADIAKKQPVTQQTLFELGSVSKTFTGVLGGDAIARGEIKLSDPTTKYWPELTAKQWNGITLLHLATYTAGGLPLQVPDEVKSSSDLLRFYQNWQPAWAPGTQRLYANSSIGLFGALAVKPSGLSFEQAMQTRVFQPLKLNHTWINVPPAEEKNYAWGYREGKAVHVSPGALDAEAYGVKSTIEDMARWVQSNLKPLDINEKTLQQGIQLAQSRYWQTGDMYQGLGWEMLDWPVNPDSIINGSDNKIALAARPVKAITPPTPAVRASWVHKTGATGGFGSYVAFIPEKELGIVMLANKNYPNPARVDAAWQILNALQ
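AmpC (5.3 nM in the dispensed reagent) in 20 mM phosphate pH 7.0 with 0.01% (detergent screen) or 0.0001% Triton X-100 was preincubated with compounds for 15 min at room temperature. Nitrocefin was then added from an 800 uM solution, and hydrolysis was followed at 480 nm.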
AMA1-RON2 inh: qHTS for Inhibitors of AMA1-RON; Towards Development of Antimalarial Drug Lead: Primary Screen | actives 0.2% (n = 360,000) | Potency, µM (highest dose often 58.2 µM), for inactives: at the highest dose activity change, negative = inhibition, actives largely listed as inhibitors | Plasmodium falciparum AMA1 (3D7) - RON2 peptide interaction | AlphaScreen AMA1-biotinylated RON2 peptide binding | AID 720542, 2013;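 also: 0% = vehicle wells and -100% = peptide control; nearly all actives have a fitted effect of over 45% in size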
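AMA1 (3D7) with his tag at 25 nM final met compounds first, then biotinylated RON2 peptide at 25 nM; detection used donor plus acceptor beads, 10 µg/mL apiece, read by AlphaScreen after 30 min at room temperature.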
HCV inh: qHTS Assay for Inhibitors of Hepatitis C Virus (HCV); Huh7.5.1 HCVcc-Cre infection, luciferase reporter, 44 h; Potency, µM (titrated, usually from 41.8 µM), for the others: top-dose activity change, negative = inhibition, most hits filed as inhibitors; actives 3.4% (n = 340,000); AID 651820, 2012
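Cells seeded at 1,000/well and cultured 4 h, then compounds added followed by HCVcc-Cre virus (~0.5 moi). After 44 h further culture, luciferase substrate was added, plates held 15 min at room temperature, and luminescence read for 15 sec.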
Pf growth 48h: Primary qHTS for delayed death inhibitors of the malarial parasite plastid, 48 hour incubation; P. falciparum luciferase growth in erythrocytes, 48 h; actives 5.9% (n = 310,000); Potency, µM (highest dose often 28.7 µM), for the others: at the top dose activity change, negative = inhibition, hits mostly inhibitors; AID 504832, 2011
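Luminescence readout; reporter = integrated firefly luciferase in P. falciparum. RBC culture at 2% hematocrit, 0.1% parasitemia final, 37 C/5% CO2; decreased signal taken as growth inhibition.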
AmpC no deterg: qHTS Inhibitors of AmpC Beta-Lactamase (assay without detergent) | P00811 | AmpC nitrocefin hydrolysis, absorbance 480 nm, 0.0001% Triton | Potency, µM (series often up to 57.1 µM), inactives show top-dose activity change, negative = inhibition, hits mostly inhibitors | actives 0.52% (n = 330,000);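 also: plate controls were no compound for no effect and no enzyme for full effect; nearly all actives have a fitted effect of over 20% in size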
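AmpC (5.3 nM in the dispensed reagent) in 20 mM phosphate pH 7.0 with 0.01% (detergent screen) or 0.0001% Triton X-100 was preincubated with compounds for 15 min at room temperature. Nitrocefin was then added from an 800 uM solution, and hydrolysis was followed at 480 nm.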
Numbers without * were called inactive; ! = not confirmed by another sample; [ ] = dose if it differs, or a comment. Hits are enriched below; roughly 11% of the tested compounds scored in any of these assays. Calls follow the shape of the dose curve; as a rule, active = well fitted curve in the direction sought with a large enough effect; inconclusive = small, poorly fitted or top-dose-only effect, or another doubt; inactive = no such curve, though single readings can be large; an effect the other way counts as inactive or inconclusive. Unless noted, % is scaled to controls: 0 for no effect and ±100 for the full control effect; potency is read from the fitted curve at half-maximal effect.

For CCN1C(=O)C2(Nc3ccccc3-c3nc4ccccc4n32)c2cc(OC)ccc21 (stereo not drawn) the results were Pf growth 96h 4.7%, AmpC inh detg -6.9%, AMA1-RON2 inh -1.4%, HCV inh 16.4%, Pf growth 48h 9.28µM* and AmpC no deterg -2.2%.
COc1ccc(NC(=O)CCc2ccccc2)cc1S(=O)(=O)N1CCCCC1 was read as Pf growth 96h inconclusive, AmpC inh detg -7.3%, AMA1-RON2 inh 2.1%[11.6 µM], HCV inh -12.5%, Pf growth 48h inconclusive and AmpC no deterg -35.6%.
Cc1c(C(=O)NCCC2=CCCCC2)sc2ncnc(N3CCCCC3C)c12 (stereo not drawn) was read as Pf growth 96h 2.62µM*, AmpC inh detg -4.2%, AMA1-RON2 inh 6.0%, HCV inh inconclusive, Pf growth 48h inconclusive and AmpC no deterg 14.5%.
`CC1(C)C2CC=C(/C=N/NC(=S)NCCc3ccccc3)C1C2` (stereo not drawn) gave Pf growth 96h 1.47µM*, AmpC inh detg 0.7%, AMA1-RON2 inh 23.0%, HCV inh inconclusive, Pf growth 48h inconclusive and AmpC no deterg -19.1%[2.29 µM].
`CC12CCC(C/C1=N/NC(=O)Nc1ccccc1)C2(C)C` (stereo not drawn) gave Pf growth 96h 36.2%[5.75 µM], AmpC inh detg -0.3%, AMA1-RON2 inh 6.9%, HCV inh 0.6%, Pf growth 48h 46.5% and AmpC no deterg 0.7%.
`COc1ccccc1C(=O)ON=C1c2ccccc2-c2ccccc21` gave Pf growth 96h 1.65µM*, AmpC inh detg inconclusive, AMA1-RON2 inh -6.0%[11.6 µM], HCV inh inconclusive, Pf growth 48h 3.5% and AmpC no deterg 1.2%.
`COc1ccc(CNC(=O)c2ccc3ccccc3n2)cc1OC` gave Pf growth 96h 33.6%, AmpC inh detg -13.0%, AMA1-RON2 inh -0.8%, HCV inh 10µM*, Pf growth 48h 4.1% and AmpC no deterg 39.2%.
For CCC[C@@H](CNC)NC[C@H](Cc1ccccc1)NCCCCc1ccccc1 the results were Pf growth 96h 1.65µM*, AmpC inh detg -15.3%, AMA1-RON2 inh 99.6%, HCV inh inconclusive, Pf growth 48h inconclusive and AmpC no deterg 87.1%.
`CCC(C(=O)NC1CCCC1)N(C(=O)Cn1nnc(-c2ccc(C)o2)n1)c1ccc(F)cc1` (stereo not drawn) gave Pf growth 96h 11.7µM*, AmpC inh detg -8.9%, AMA1-RON2 inh -4.5%, HCV inh -23.2%, Pf growth 48h -2.0% and AmpC no deterg -9.7%.
Screening OCCC1CN(Cc2cccn2-c2ncccn2)CCN1Cc1ccccc1 (stereo not drawn) returned Pf growth 96h 13.1µM*, AmpC inh detg 9.6%, AMA1-RON2 inh 4.0%, HCV inh 2.9%, Pf growth 48h -5.9% and AmpC no deterg -6.1%.
For Cc1ccc(N=Cc2cc(Cl)cc(Cl)c2O)nc1 the results were Pf growth 96h inconclusive, AmpC inh detg -10.3%, AMA1-RON2 inh 0.1%, HCV inh inconclusive, Pf growth 48h inconclusive and AmpC no deterg -23.7%.
`CCOc1ccccc1C(=O)Nc1cc2c(cc1N1CCCCC1)n(C)c(=O)n2C` gave AmpC inh detg 2.7%.
Cc1cc(N2CCCCC2)n2ncc(-c3ccccc3)c2n1 was read as Pf growth 96h 1.3%[5.75 µM], AmpC inh detg -10.4%, AMA1-RON2 inh 127.4%, HCV inh 10µM*, Pf growth 48h 14.2% and AmpC no deterg 0.7%.
For COc1ccc(-n2c(=O)c3c4c(sc3n(Cc3ccc(F)cc3)c2=O)CN(C(C)=O)CC4)c(OC)c1 the results were AmpC inh detg -1.7%.
CCCOc1cccc(C(=O)NCCCNC(=O)c2ccccn2)c1 was read as Pf growth 96h 25.4%, AmpC inh detg 1.1%, AMA1-RON2 inh 55.6%, HCV inh -3.7%, Pf growth 48h 11.1% and AmpC no deterg -5.7%.
O=C(c1ccccc1)c1ccc(OCC(O)CNC2CCCc3ccccc32)cc1 (stereo not drawn) was read as Pf growth 96h 10.4µM*, AmpC inh detg -0.1%, AMA1-RON2 inh -3.2%, HCV inh inconclusive, Pf growth 48h inconclusive and AmpC no deterg -29.6%.
For NC(=O)c1cccc(C[C@H](C(=O)O)N2C(=O)c3ccc(C(=O)O)cc3C2=O)c1 the results were Pf growth 96h 20.3%, AmpC inh detg inconclusive, Pf growth 48h inconclusive and AmpC no deterg -7.0%.
CCOc1ccc(NC(=O)N2CCC(N3CCCCC3)CC2)cc1 was read as AmpC inh detg 15.5%.
For CCOc1ccc(-c2n[nH]c(=S)c3ccccc23)cc1 the results were Pf growth 96h 1.65µM*, AmpC inh detg 1.4%, AMA1-RON2 inh 65.8%, HCV inh -12.8%, Pf growth 48h inconclusive and AmpC no deterg -39.6%.
`Oc1c(Cl)cc(Cl)cc1/C=N/Nc1ncc(Br)cn1` gave Pf growth 96h 14.7µM*, AmpC inh detg -4.7%, AMA1-RON2 inh 78.3%, HCV inh 2.24µM*, Pf growth 48h 0.0928µM* and AmpC no deterg -25.0%.
CCOC(=O)c1c(C)[nH]c(C(=O)NNC(=O)c2ccccc2)c1C was read as Pf growth 96h 277.4%, AmpC inh detg -1.5%, AMA1-RON2 inh 21.8%, HCV inh -17.7%, Pf growth 48h 145.8% and AmpC no deterg -26.3%.
Screening NCCCS(=O)(=O)O returned Pf growth 96h 4.6%, AmpC inh detg -16.0%, AMA1-RON2 inh -8.5%, HCV inh 5.62µM*!, Pf growth 48h 8.2% and AmpC no deterg -2.8%.
Screening [O-]/C(=C(\C(=S)Nc1ccc(SC(F)F)cc1)[n+]1ccccc1)c1ccc(Cl)cc1Cl returned Pf growth 96h inconclusive, AmpC inh detg -4.0%, AMA1-RON2 inh -23.9%, HCV inh 12.6µM*, Pf growth 48h -17.2% and AmpC no deterg -54.6%.
Screening Cc1c(C)n(CC(O)CNc2ccccc2)c2ccccc12 (stereo not drawn) returned Pf growth 96h inconclusive, AmpC inh detg -7.2%, AMA1-RON2 inh inconclusive, HCV inh -7.9%, Pf growth 48h inconclusive and AmpC no deterg -12.1%.
Screening C=CCN(c1ccccc1)S(=O)(=O)c1cccc(C(=O)NCC(c2ccc(F)cc2)N2CCOCC2)c1 (stereo not drawn) returned Pf growth 96h inconclusive, AmpC inh detg inconclusive, AMA1-RON2 inh 52.8%, HCV inh inconclusive, Pf growth 48h 13.1µM* and AmpC no deterg 216.9%.
Screening CCCSc1nnc(Sc2nnnn2-c2ccccc2)s1 returned AmpC inh detg -2.5%, AMA1-RON2 inh 0.9%, HCV inh inconclusive, Pf growth 48h 13.1µM* and AmpC no deterg -28.9%.
